CHRM1 agonist – human M1 muscarinic receptor agonists, primary screen, Fluo-8 calcium fluorescence, CHO-K1 cells, HTS. CHO-K1 hM1, agonist mode; 0% DMSO, 100% acetylcholine EC100. activation, % at 3 µM. 360,000 tested, 0.33% active;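 active means activation above the run's mean compound activation plus 3 SD, cut at about 16% in these data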;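 further: peak over basal fluorescence ratio within a 140 s kinetic read after compound addition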
Target sequence (P11229 whole entry, looked up): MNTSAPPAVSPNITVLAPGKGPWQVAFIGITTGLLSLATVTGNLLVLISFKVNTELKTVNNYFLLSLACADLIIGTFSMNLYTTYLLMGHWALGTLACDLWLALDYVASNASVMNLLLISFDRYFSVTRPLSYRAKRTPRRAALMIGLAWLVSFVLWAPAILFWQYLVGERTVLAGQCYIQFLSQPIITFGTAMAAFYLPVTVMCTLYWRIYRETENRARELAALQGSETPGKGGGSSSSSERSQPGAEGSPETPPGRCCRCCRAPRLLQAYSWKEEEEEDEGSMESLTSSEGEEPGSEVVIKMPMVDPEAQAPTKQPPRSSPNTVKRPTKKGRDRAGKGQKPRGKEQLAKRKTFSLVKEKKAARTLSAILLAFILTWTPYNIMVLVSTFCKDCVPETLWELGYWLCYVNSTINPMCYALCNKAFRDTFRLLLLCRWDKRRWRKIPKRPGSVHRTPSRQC
CHRM1 PAM – human M1 muscarinic receptor positive allosteric modulators, primary screen, CHO-K1 cells, Fluo-8 calcium fluorescence, 1536-well. AID 588819, 2011. activation, % at 3 µM. 360,000 tested, 0.088% active. CHO-K1 hM1, ACh EC20; 0% = ACh EC20, 100% = maximal ACh; in the data active means activation above about 19%, passing the limit was not always enough
CHO-K1 Ca antag – counter-screen for M1 antagonists: effect in parental CHO-K1 cells; inhibition, % at 3 µM; ATP-induced calcium, Fluo-8 fluorescence; 360,000 tested, 0.6% active; AID 602250;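 active means inhibition above a per-plate cutoff, the plate's mean sample inhibition plus 3 SD, cut at about 24% in these data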
M1 PAM parental – nonselective calcium activators in parental CHO-K1 cells, primary screen, counter-screen for M1 PAM project, cell-based, Fluo-8 calcium fluorescence, full deck, 1536-well; ATP EC20; 0% at ATP EC20, 100% at ATP max; 360,000 tested, 0.02% active; activation, % at 3 µM; AID 602247, 2012;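 active means activation above the run cutoff, the mean activation of all test compounds plus 3 SD, cut at about 40% in these data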;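 further: peak over basal fluorescence ratio in a 140 s read after ATP addition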
M1 ag parental – counter-screen for M1 agonists: effect in parental CHO-K1 cells. Fluo-8 calcium fluorescence; scaled to maximal ATP response, vehicle zero. activation, % at 3 µM. 360,000 tested, 0.48% active. AID 602248, 2012; in the data active means activation above about 15%;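 further: untransfected CHO-K1 host cells lacking M1 receptor as counterscreen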
M1 antag – human M1 muscarinic receptor antagonists, primary screen, CHO-K1 cells, Fluo-8 calcium fluorescence, 1536-well; 360,000 tested, 1.3% active; AID 588852, 2011; CHO-K1 hM1, ACh EC80 antagonist; inhibition, % at 3 µM;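 active means percent inhibition above its own plate's cutoff, namely the mean of that plate's compound wells plus 3 SD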;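 further: peak over basal fluorescence ratio during 140 s after agonist addition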
A number is an active result; – = inactive. Only some compounds are listed: those with a hit (about 2.3% of all), similar ones and a draw of the others.

SMILES	CHRM1 agonist	CHRM1 PAM	CHO-K1 Ca antag	M1 PAM parental	M1 ag parental	M1 antag
NCCC(=O)N1c2ccccc2Sc2ccc(Cl)cc21	–	–	–	–	–	91
COc1ccc(C(c2nnnn2C(C)(C)C)N2CCN(C/C=C/c3ccccc3)CC2)cc1 (centres undefined)	–	–	–	–	–	–
CN(C)CCCNC(=O)N1c2ccccc2Sc2ccccc21	–	–	–	–	–	100
CCCc1ccc(C(C)NC(=S)NCc2ccc(F)cc2)cc1 (centres undefined)	–	–	–	–	17	44
Cc1ccnc2nc(C(=O)OCC(=O)NC3CCC(C)CC3)nn12 (centres undefined)	–	–	–	–	–	–
CCN(CC)c1ccc(/C=C(\C#N)C(=O)c2ccc(Br)cc2)cc1	178.1	–	74.1	–	109.6	84.9
CC1(NC(=O)Cc2csc(-c3cccc(Cl)c3)n2)CCS(=O)(=O)C1 (centres undefined)	–	–	–	–	–	–
CCC(C)NC(=O)c1c(N)n(/N=C/c2ccccn2)c2nc3ccccc3nc12 (centres undefined)	–	–	–	–	–	–
CC1=Nc2ccccc2/C1=C/c1nc(-c2ccc(C)s2)oc1O	–	–	–	–	–	–
O=C(COC(=O)C12CC3CC(CC(Br)(C3)C1)C2)N1CCOCC1	–	–	–	–	16.6	–
Cc1cc(/C=C\c2ccc3cc(N(C)C)ccc3[n+]2C)c(C)n1-c1ccccc1	26	–	35	–	20	90
O=C(CN1C(=O)c2ccccc2S1(=O)=O)N1CCc2ccccc2C1	–	–	25	–	–	–
Cc1ccc(C2C3=C(CC(C)(C)CC3=O)Nc3n[nH]c(C)c32)cc1 (centres undefined)	–	–	24.7	–	–	–
COc1ccc(OC)c(NC(=O)CSc2nnc(CNC(=O)c3cccs3)o2)c1	–	–	–	–	–	–
N#Cc1c(-c2ccccc2Cl)cc(C2CC2)nc1N	42	–	–	43	25	–
CCOC(=O)c1c(NC(=O)COC(=O)c2cc(OC)c(OC)cc2[N+](=O)[O-])sc(C)c1C	–	–	–	–	–	–
CC1(C(=O)NS(=O)(=O)c2ccccc2Cl)CCN1C(=O)COc1ccc(Cl)cc1 (centres undefined)	–	–	–	–	–	–
CC(C)CN(CCNC(=O)CN1C(=O)CSc2ccc(S(=O)(=O)N3CCOCC3)cc21)CC(C)C	–	–	–	–	–	40
COc1ccc(-n2c3c(cc(C(=O)NCC(=O)c4ccccc4)c2=O)C(=O)CC(C)(C)C3)cc1	–	–	–	–	–	–
Cc1ccc(-c2c[n+](CC(=O)OCc3ccccc3)c3n2CCC3)cc1	–	–	–	–	–	–
O=C1/C(=C\c2cccnc2)Sc2ccccc21	19.2	–	–	–	–	–
Cc1cccc(C=Nc2ccc3c4c(cccc24)CC3)c1O	–	–	25	–	15	–
CC(O)(C#CCN1CCOCC1)c1ccccc1 (centres undefined)	–	–	–	–	–	–
COc1cc(N2CCCC2)c(OC)cc1/C=C1/NC(=S)NC1=O	53	–	35	–	48	–
O=C(NCC(c1ccco1)N1CCCCC1)c1ccc(NS(=O)(=O)c2ccc(F)cc2)cc1 (centres undefined)	–	–	–	–	–	–
SMILES	CHRM1 agonist	CHRM1 PAM	CHO-K1 Ca antag	M1 PAM parental	M1 ag parental	M1 antag
O=C(Nc1cccc(S(=O)(=O)NC2=NCCC2)c1)c1cc(Cl)ccc1[N+](=O)[O-]	–	–	–	–	–	–
O=[N+]([O-])c1ccc(/C=C/C2=NN(c3ccccc3)C(c3ccco3)C2)cc1 (centres undefined)	19	–	33	–	20	25
N#C/C(=C/C1=C(N2CCOCC2)C(=C/c2ccc(Cl)cc2Cl)/CC1)C(=O)Nc1ccccc1F	–	–	–	–	–	–
Cc1ccc(OCC(=O)Nc2ccncc2)cc1C	–	–	–	–	–	–
Cc1cc(Br)ccc1OCCOCCN1CCCC1	–	–	–	–	–	–
Oc1ccccc1Oc1ncc(Br)c(N2CCOCC2)n1	–	–	–	–	–	84
Cc1noc(C)c1S(=O)(=O)N(C)C[C@H]1Oc2ccc(NC(=O)Cn3cnnn3)cc2C(=O)N([C@H](C)CO)C[C@@H]1C	–	–	–	–	–	–
COc1ccccc1CN1C[C@@H]2C[C@@H](c3ccc(C)cc3)N3CCC[C@@]23C1=O	–	–	–	–	–	–
CN1CCN(c2ccc(Cl)cc2NC(=O)CN2C(=O)NC(C)(c3ccccc3)C2=O)CC1 (centres undefined)	–	–	–	–	–	–
CCC(C)(C)C1CCC2(CC1)NC(=O)N(CC(=O)N1CCN(C(=O)c3ccco3)CC1)C2=O (centres undefined)	–	–	–	–	–	–
COC(=O)c1[nH]c2ccc(C)cc2c1NC(=O)CCN1CCN(Cc2ccc3c(c2)OCO3)CC1	–	–	–	–	–	61
CCc1nc2ccc(C(=O)NCc3ccccc3OC)cn2c1N(CCC(C)C)CCN(C)C	42	–	–	–	–	39
CCOC1=C2[C@@H](CN(S(=O)(=O)c3ccc(C)cc3)[C@H]2c2ccc(CC)cc2)[C@H]2C(=O)N(c3ccccc3)C(=O)[C@H]2C1	–	–	–	–	–	–
CCOC(=O)c1ccc(NC(=O)c2ccc(C)c(S(=O)(=O)N3CCOCC3)c2)cc1	–	–	30	–	–	51
COc1ccccc1/C=N/NC(=O)c1ccc2c(c1)OCO2	–	–	–	–	–	–
COC(=O)CCN(C(=O)c1ccc(N2CCCCC2)c([N+](=O)[O-])c1)c1ccccn1	–	–	–	–	20	–
Cc1cccc(NS(=O)(=O)c2ccc(OCC(=O)N3CCCC3)cc2)c1	–	–	–	–	–	–
CCC1CCCCN1CCNC(=O)C1CCN(S(=O)(=O)c2c(C)noc2C)CC1 (centres undefined)	–	–	–	–	–	48
O=C(COC(=O)CCC(=O)c1cccs1)NC1CC1	–	–	–	–	16	–
CC[N+]1(C)CCC(=C2c3ccccc3CC(=O)c3sccc32)CC1 (centres undefined)	–	–	–	–	–	98
COc1cccc(C2=NN(C(=O)CCCC(=O)O)C(c3cccs3)C2)c1 (centres undefined)	–	–	–	–	–	–
